# Experimental data as given in PubChem BioAssay AID2279 (Southern Research Specialized Biocontainment Screening …, 2010).
# Potency and affinity values are given separately. Calls of active or inactive are those of the source. Where a call stands in place of a potency, no number is given. The rule behind the calls is not given here.
# Test: HIV-1 Env-mediated cell fusion inhibitors, dose response, CCR5-tropic Env (AID 2279)
# Settings: CCR5-tropic HIV-1 Env, reporter read-out; series mostly up to 50 µM
row,SMILES,outcome
1,CC(C)(C)c1ccc(S(=O)(=O)/N=C2\C=C(NS(=O)(=O)c3ccccc3)C(=O)c3ccccc32)cc1,inactive
2,CCOc1cc(/C=C2\SC(=S)N(C(C(=O)O)c3ccccc3)C2=O)ccc1O (centres undefined),inactive
3,O=C(O)CN1C(=O)/C(=C\c2cc(Br)ccc2OCc2ccc(F)cc2)SC1=S,inactive
4,COc1cc(C(c2c(C(=O)O)[nH]c3ccccc23)c2c(C(=O)O)[nH]c3ccccc23)ccc1OCc1ccccc1,inactive
5,CCOc1cc(/C=C2\C(=O)N(c3cccc(C(=O)O)c3)N=C2C(F)(F)F)ccc1OCC(=O)Nc1ccccc1OC,inactive
6,CCc1nnc(NS(=O)(=O)c2ccc(NC(=S)NC(=O)/C=C/c3cccs3)cc2)s1,inactive
7,O=C(COc1cccc2ccccc12)Nc1ccc(Cl)cc1C(=O)O,inactive
8,CN1C(=O)/C(=C/c2ccc(C(=O)Nc3ccc(O)cc3C(=O)O)cc2)SC1=S,inactive
9,COc1ccc(-c2csc(NC(=O)CSc3nc(C)nc4sc(C(=O)O)c(C)c34)n2)cc1,inactive
10,O=C(O)CSc1cc(C(=O)c2ccccc2O)cn2c(=O)c3c4c(sc3nc12)CCCC4,inactive
11,CC(C)S(=O)(=O)C1=NSC2=NC(=O)/C(=C\c3ccc(-c4ccccc4)o3)C(=N)N21,inactive
12,CCc1nnc(NS(=O)(=O)c2ccc(NC(=S)NC(=O)/C=C/c3ccc(C(C)C)cc3)cc2)s1,inactive
13,CS(=O)(=O)C1=NSC2=NC(=O)/C(=C\c3ccc(OC(=O)c4ccco4)c(Br)c3)C(=N)N21,inactive
14,Cc1ccc(-n2cccc2/C=C2/C(=N)N3C(=NC2=O)SN=C3S(C)(=O)=O)cc1Cl,inactive
15,COc1cc(/C=C2/C(=O)NN(c3ccc(Cl)cc3)C2=O)ccc1OC(=O)c1ccco1,inactive
16,CCc1nnc(NS(=O)(=O)c2ccc(NC(=S)NC(=O)/C=C/c3ccc(F)cc3)cc2)s1,inactive
17,O=C(CN1C(=O)S/C(=C\C=C\c2ccccc2)C1=O)Nc1ccccc1C(=O)O,inactive

row,SMILES,outcome
1,CC(C)COc1ccc(-c2nn(-c3ccccc3)cc2/C=C2/SC(=S)N(CC(=O)O)C2=O)cc1,inactive
2,Cc1ccc(S(=O)(=O)Oc2ccc(/C=C3/C(=N)N4C(=NC3=O)SN=C4S(C)(=O)=O)cc2)cc1,inactive
3,COc1cc(/C=C2\SC(=Nc3ccccc3)N(CCc3c[nH]c4ccccc34)C2=O)ccc1OC(C)C(=O)O (centres undefined),inactive
4,N#Cc1c(-c2ccccc2)nc(SCc2cccc(C(F)(F)F)c2)[nH]c1=O,inactive
5,Cc1cccc(C)c1-n1cccc1/C=C1\SC(=S)N(c2cccc(C(=O)O)c2)C1=O,inactive
6,O=C(O)CN1C(=O)/C(=C\c2cc(Br)ccc2OCc2ccccc2Cl)SC1=S,inactive
7,O=C(O)CSc1nc(-c2ccc(Cl)cc2)nc2c1oc1ccccc12,inactive
8,Cc1cc(C)c2nc(N3C(=O)C(O)=C(C(=O)c4ccco4)C3c3ccco3)sc2c1 (centres undefined),inactive
9,N#Cc1c(-c2ccccc2)nc(SCc2ccc(Cl)cc2)[nH]c1=O,inactive
10,CCCCCC(=O)Cc1cc(O)cc2c1C(=O)Oc1cc(O)c(C(=O)O)c(CCCCC)c1O2,inactive
11,O=C(O)c1ccc(-c2ccc(/C=c3/sc4nc5ccccc5n4c3=O)o2)cc1Cl,inactive
12,COc1cc(/C=C2/SC(=S)N(Cc3ccccc3)C2=O)ccc1OCC(=O)O,inactive
13,Cc1cc(Cl)ccc1OC(C)C(=O)Nc1ccc(C(=O)Nc2ccccc2C(=O)O)cc1 (centres undefined),inactive
14,O=C(O)c1ccc(-c2ccc(/C=C3\NC(=O)N(Cc4ccc(Cl)cc4)C3=O)o2)cc1Cl,inactive
15,COc1cc(/C=C(\C#N)c2nc3ccc(C)cc3[nH]2)cc([N+](=O)[O-])c1O,inactive
16,O=C(O)CN1C(=O)/C(=C\c2cc(Br)ccc2OCc2ccc(Cl)cc2)SC1=S,inactive
17,COc1ccccc1OCCOc1ccc(/C=C2\C(=N)N3N=C(S(C)(=O)=O)SC3=NC2=O)cc1,inactive
